About 83,000 compounds went through this panel and 20% of them were active in at least one assay; those are over-represented in the sample as a whole.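 Cells were grown in 96-well plates and exposed to the test compound at a single concentration for 48 hours; results are reported as percent growth, with values below 10 considered active.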 A number with no mark means an inactive call. The source made the active and inactive calls.
Experiments:
Experiment in all cases: NCI-60 one-dose screen, 48 h (100 = growth as untreated, 0 = no growth, -100 = all killed)
Conditions in all cases: 10 µM unless noted
HCT-15 colon = system: HCT-15 colon
HT29 colon = system: HT29 colon
SNB-75 CNS = system: SNB-75 CNS
SNB-19 CNS = system: SNB-19 CNS
U251 CNS = system: U251 CNS
PC-3 prostate = system: PC-3 prostate
SK-MEL-5 melanoma = system: SK-MEL-5 melanoma
UACC-62 melanoma = system: UACC-62 melanoma
LOX IMVI melanoma = system: LOX IMVI melanoma
SK-MEL-28 melanoma = system: SK-MEL-28 melanoma

| Structure (SMILES) | growth (HCT-15 colon) | growth (HT29 colon) | growth (SNB-75 CNS) | growth (SNB-19 CNS) | growth (U251 CNS) | growth (PC-3 prostate) | growth (SK-MEL-5 melanoma) | growth (UACC-62 melanoma) | growth (LOX IMVI melanoma) | growth (SK-MEL-28 melanoma) |
| --- | --- | --- | --- | --- | --- | --- | --- | --- | --- | --- |
| CCOC(=O)C1=C(c2ccccc2)N=C2SC=C(c3ccc(Cl)cc3)N2C1c1ccc(Cl)cc1 (stereo not given) | 77.6% | 83% | 84.7% | 82.8% | 80.9% | 41.3% | 54.7% | 66.4% | 88.3% | 95.8% |
| C=CC[Se]C(=O)Cc1c(C)n(C(=O)c2ccc(Cl)cc2)c2ccc(OC)cc12 | 6.96% (active) | 9.35% (active) | -68.6% (active) | -46% (active) | -58.7% (active) | -36% (active) | -69.7% (active) | -66.1% (active) | 7.91% (active) | -16% (active) |
| NNc1nc(-c2cccnc2)nc2c1sc(=S)n2-c1ccccc1 | 96.3% | 90.3% | 87.4% | 113% | 90.6% | 72.6% | 98.4% | 108% | 86.7% | 119% |
| C=CCn1c(SCC(=O)Nc2ccc(C(=O)/C=C/c3ccc(Cl)cc3)cc2)nnc1-c1ccc(Br)cc1 | 81.2% | 67.5% | 75.6% | 77.8% | 79.5% | 68% | 82.7% | 71% | 77.7% | 105% |
| Nc1ncnc2c1C(c1ccccc1)c1ccc3ccccc3c1O2 (stereo not given) | 96.5% | 92.5% | 64.7% | 80.7% | 86.4% | 70.5% | 77.7% | 68.5% | 72.1% | 103% |
| CCOc1nc(-c2ccccc2)cc2c(O)c(C(=O)N/N=C/c3ccccc3)[nH]c(=O)c12 | 104% | 105% | 122% | 105% | 106% | 93.5% | 102% | 103% | 109% | 114% |
| Clc1ccc(/C=N\N=C\c2ccc(Cl)c(Cl)c2)cc1Cl | 7.55% (active) | 32.3% | 123% | 95.1% | 76.3% | 71% | 93.8% | 84.1% | 72.4% | 101% |
| C=CCN=c1sc2c(n1NC(=O)c1cc3ccc1CCc1ccc(cc1)CC3)C(=O)c1ccccc1C2=O | -68.3% (active) | 26.1% | -94.6% (active) | 4.59% (active) | 0.221% (active) | 0.37% (active) | -98.5% (active) | -36% (active) | -80.3% (active) | -35.4% (active) |
| C=C(C)[C@@H]1CCC[C@]2(COS(=O)(=O)c3ccc(C)cc3)CC[C@]3(C)[C@@H](CC[C@@H]4[C@@]5(C)CCCNC(C)(C)[C@@H]5CC[C@]43C)[C@@H]12 | -61.5% (active) | -50.8% (active) | 81.6% | 39% | -82.1% (active) | 10.5% | 92.1% | 87.7% | -86.5% (active) | 68.3% |
| O=C1/C(=C/c2cccc(F)c2)CN(C(=O)C(Cl)Cl)C/C1=C\c1cccc(F)c1 | -64.7% (active) | 1.62% (active) | -52.2% (active) | -88.2% (active) | -90.2% (active) | -77.8% (active) | -82.2% (active) | -83.5% (active) | -92.1% (active) | -80.3% (active) |
| Cc1ccc(-c2nc([P+](c3ccccc3)(c3ccccc3)c3ccccc3)c(S(=O)(=O)c3ccc(C)cc3)o2)cc1 | 4.17% (active) | 0% (active) | -11.3% (active) | 53.5% | 3.23% (active) | 11.2% | 48.7% | 26.1% | -31.7% (active) | 24.6% |
| C#CCOc1ccc2ncnc(Nc3ccc(NC(=O)C=C)cc3)c2c1 | -14.8% (active) | -34.9% (active) | 70% | 17.6% | -22.9% (active) | 3.24% (active) | 13.1% | -68.7% (active) | -82.6% (active) | 2.36% (active) |
| CN1C(=O)/C(=C\c2nc([P+](c3ccccc3)(c3ccccc3)c3ccccc3)c(N3CCOCC3)o2)SC1=S | 91.3% | 98.3% | 92.1% | 12.5% | 66.2% | 46.1% | 78.4% | -3.31% (active) | 86.1% | 11% |
| O=C(Nc1nc(-c2ccc(Cl)cc2)nc2c1sc(=S)n2-c1ccccc1)C(F)(F)F | 54.9% | 17.5% | -44.1% (active) | 61.5% | 8.47% (active) | 38.6% | 64.9% | 21.1% | -20.4% (active) | 78.9% |
| CCOC(=O)C(=O)C(C(=O)OCC)c1ccccc1 (stereo not given) | 108% | 116% | 107% | 103% | 112% | 101% | 106% | 109% | 106% | 109% |
| Nc1cc(C(=O)NC[C@H]2CN(c3ccc(N4CCC(C(=O)O)CC4)cc3)C(=O)O2)ccc1Cl | 102% | 104% | 84.8% | 98.7% | 103% | 101% | 103% | 95.8% | 97% | 109% |
| O=C(CSC(=S)n1cnnc1)NC(=O)c1ccccc1 | 107% | 104% | 95% | 109% | 116% | 102% | 109% | 110% | 97% | 113% |
| COc1cc(OCc2cccc(Br)c2C)cc(OC)c1C=O | 80.6% | 75% | 90.2% | 91.8% | 87% | 79.6% | 91.9% | 36.5% | 90.1% | 99.5% |
| COc1ccc(C(=O)N2c3ccccc3Sc3ccccc32)c(OC)c1 | 19.2% | -0.815% (active) | 18.5% | 31.7% | 24.5% | 10.5% | 19% | 13.8% | 37.8% | 57.9% |
| Fc1cnccc1C1CC(c2ccc(N3CCNCC3)cc2)=NN1 (stereo not given) | 97.6% | 60.2% | 101% | 97.5% | 95.1% | 70.3% | 85.8% | 81.9% | 94.3% | 116% |
| N#Cc1c(-c2ccc(Cl)cc2)c(C#N)c2c(C#N)c(N)nn2c1N | 88.2% | 83.3% | 74.8% | 88.2% | 87.9% | 65.2% | 87.9% | 72.9% | 76.6% | 99.3% |
| CCC1=C[C@@H]2C[C@]3(C(=O)OC)c4[nH]c5ccccc5c4CC[N@+](CC(=O)Nc4cc5c(cc4OC)N(C)[C@H]4[C@@](O)(C(=O)OC)[C@H](OC(C)=O)[C@]6(CC)C=CCN7CC[C@]54[C@@H]76)(C2)[C@H]13 | 108% | 109% | 98.8% | 110% | 97.3% | 93.2% | 101% | 97.7% | 99.1% | 109% |
| Clc1ccc2c(NC3CCC(N4CCOCC4)CC3)ccnc2c1 (stereo not given) | 93.5% | 84.7% | 82.7% | 79.3% | 81.1% | 62.3% | 53.4% | 77.4% | 68.6% | 97.3% |
| Cn1cc(-c2nonc2-c2cn(C)c3ccccc23)c2ccccc21 | 30.2% | 6.32% (active) | 2.13% (active) | 24.7% | 18.8% | 26.2% | 26.2% | 30.6% | 48.5% | 57.4% |
| O=C(/C=C/c1cn(-c2ccccc2)nc1-c1ccc(Cl)cc1)c1ccc(F)cc1 | 58.8% | 77% | 74.6% | 76.1% | 76.6% | 67.6% | 86% | 59% | 68.7% | 106% |
| CN(C)S(=O)(=O)c1cccc(C(=O)Nc2nc(-c3ccc(F)c(F)c3)cs2)c1 | 61.3% | 74.3% | 75.5% | 92% | 55.1% | 39.1% | 2.37% (active) | 45.9% | 71.9% | 102% |
